Consider 61 molecules from PubChem BioAssay AID2797 (The Scripps Research Institute Molecular Screening Center, 2010).

Each structure is given as a SMILES string. Several values for one entry are separate records, joined by “and”; a condition that tells them apart may be missing. Identical values can stand only once. The whole screen tested about 320,000 compounds, of which about 820 (0.26%) were called active. This is one part of a sample in which actives are shown more often than they occur.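 The calls were made as follows: active = activation above the mean activation of all tested compounds plus 3 SD, per screening run (cut at about 20% in these data); inactive = the rest.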

The target in this assay is Vasopressin V1a receptor (Homo sapiens) (UniProt P37288). The experiment in a line: agonists of human V1a receptor, primary screen, counter-screen for OXTR agonist project, fluorescence, CHO-V1R cells (AID 2797).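 Also: signal is peak over basal fluorescence ratio across a 100 second FLIPR read.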 As to conditions: Fluo-8 calcium fluorescence, agonist mode, at 3 µM, active compounds read high, 0% DMSO, 100% 3 nM vasopressin. In general terms: The purpose of a counterscreen is to sort out artefacts and off-target activity.
Chain of Vasopressin V1a receptor (Homo sapiens) (P37288 whole entry, looked up): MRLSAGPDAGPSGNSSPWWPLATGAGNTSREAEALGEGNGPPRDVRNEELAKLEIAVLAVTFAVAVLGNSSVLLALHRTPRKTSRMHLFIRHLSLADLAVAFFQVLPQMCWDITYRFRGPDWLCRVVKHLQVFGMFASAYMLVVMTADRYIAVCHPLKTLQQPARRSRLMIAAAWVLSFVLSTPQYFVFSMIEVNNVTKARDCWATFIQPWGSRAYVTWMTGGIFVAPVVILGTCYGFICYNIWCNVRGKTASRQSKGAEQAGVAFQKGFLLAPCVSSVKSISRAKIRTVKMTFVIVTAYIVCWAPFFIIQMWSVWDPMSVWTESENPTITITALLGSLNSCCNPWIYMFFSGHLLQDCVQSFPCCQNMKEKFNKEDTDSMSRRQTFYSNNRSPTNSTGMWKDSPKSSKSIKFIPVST
Turning to `Cc1cnc(C(=O)OCc2c(C)cc(C(C)(C)C)cc2C)cn1`, the activation was -0.09% (inactive).

Turning to `N#CC1(NC(=O)COC(=O)CCN=C2NS(=O)(=O)c3ccccc32)CCCCC1`, the activation is 0.74% (inactive). As for `COc1ccccc1C1=CC(=O)CCC1`, the activation was -0.32% (inactive). For `CC(=O)Nc1cccc(NC(=O)CSc2nccn2Cc2ccc(F)cc2)c1`, the activation is 3.25% (inactive). Under `CCN(CC)c1ccc(/C=N/NC(=O)c2cnccn2)c(O)c1` stands 20.8% (active); under `COc1ccc(C23NCCN2C(=O)c2ccccc23)cc1` (stereo unspecified), -0.14% (inactive). For the molecule `Cc1ccc(CNC(=O)c2ccc3c(c2)S(=O)(=O)c2ccccc2C3=O)cc1`, the activation is -0.95% (inactive). With `COc1ccc(S(=O)(=O)NCC(c2ccc(C)cc2)N2CCN(C)CC2)cc1OC` (stereo unspecified), the activation is 0.61% (inactive). On to `Cc1ccccc1NC(=O)NCC1CCN(Cc2cccc(Cl)c2)CC1`, for which the activation was 3.18% (inactive). With `Cc1nc2scc(-c3cccs3)c2c(=O)n1N`, the activation is -0.59% (inactive).

As to `CCOP1(=O)C=C(C(C)(C)C)OC1c1ccc(F)cc1` (stereo unspecified), the activation was 0.37% (inactive). Under `Cc1onc(-c2ccccc2)c1C(=O)N=C(N)c1ccc(Cl)cc1` stands 0.22% (inactive). As for `COc1cccc(C(=O)Nc2cc3c(cc2Br)OCCCO3)c1`, the figure is -1.23% (inactive); as for `COc1ccc(NC(=O)CN(Cc2ccccc2)S(C)(=O)=O)cc1OC`, 0.58% (inactive).

Turning to `COc1cc(OC)c(-n2c(C)cc(C=O)c2C)cc1Cl`, the activation was -0.41% (inactive). As for `Cc1nc2c(ncn2-c2ccccc2)c(=O)n1NC(=O)CN1CCCC1`, the figure is 0.46% (inactive); as for `C=CCOc1cccc(C2C(C(=O)c3ccc(C)o3)=C(O)C(=O)N2c2nnc(C)s2)c1` (stereo unspecified), 78.1% (active); as for `CCC(C)NC(=O)N[C@@H](CCSC)C(=O)O` (stereo partly specified), 0.54% (inactive). As for `COc1ccc(CCNc2cc(C)nc3c(-c4ccc(Cl)cc4)c(C)nn23)cc1OC`, the activation is -0.66% (inactive). Under `Fc1ccc(COc2ccc(-c3nnco3)cc2)cc1` stands 0.56% (inactive); under `O=C(c1ccc(Cl)cc1)c1ccc(OCC(O)CN2CCCCC2)cc1` (stereo unspecified), 4.01% (inactive). As for `CCN(CC)c1ccc2cc(C(N)=O)/c(=N\NC(=O)c3ccncc3)oc2c1`, the figure is 27.3% (active). For the molecule `Cc1cc(N2C(=O)C(O)=C(C(=O)c3ccc(C)o3)C2c2ccc(OCc3ccccc3)cc2)no1` (stereo unspecified), the activation is 0.41% (inactive). Consider `CCC(C)C(=O)Nc1cc([N+](=O)[O-])ccc1Cl` (stereo unspecified), for which the activation is -0.34% (inactive).

Regarding `Nc1ccc2nc3c(=O)[nH]c(=S)[nH]c3nc2c1`, the activation is 33.2% (active).

For the molecule `CC1(C)S[C@@H]2[C@H](N=CN3CCCCCC3)C(=O)N2[C@H]1C(=O)O`, the activation is 21.6% (active). Turning to `COc1cc(OC)cc(C(=O)NCC(=O)OCC(=O)NC(C)CCc2ccccc2)c1` (stereo unspecified), the activation is -0.08% (inactive). `Cc1cc(C)c(/C=C2\C(=O)Nc3ccccc32)[nH]1`: the activation is 23.6% (active). As for `COC(=O)Cc1ccc(NC(=S)NCc2ccc(Cl)cc2)cc1`, the figure is 10% (inactive); as for `Cc1nc(C(=O)NCc2ccccc2)sc1C1(C)CC(c2cccnc2)=NO1` (stereo unspecified), 33.9% (active); as for `CC(=O)Nc1ccccc1Sc1ccc2c3c(cccc13)C(=O)N(c1ccc(C)cc1)C2=O`, 0.04% (inactive). With `CCC(Oc1ccccc1C)C(=O)Nc1ccc(S(=O)(=O)Nc2cc(C)on2)cc1` (stereo unspecified), the activation was -0.02% (inactive). Under `O=C(CC1SC(=Nc2ccccc2F)N(CCN2CCOCC2)C1=O)Nc1ccc(F)cc1F` (stereo unspecified) stands -0.11% (inactive); under `Cc1cc(OCc2ccc(C(=O)Nc3ccc(C(=O)O)cc3)o2)ccc1Cl`, 2.11% (inactive). As for `O=C(N/N=C/c1cc([N+](=O)[O-])ccc1O)/C(=C\c1cccs1)NC(=O)c1ccccc1`, the figure is 0.52% (inactive); as for `NC(N)=Nc1nc2ccc(Br)cc2c(=O)[nH]1`, 0.39% (inactive). Under `Oc1ccc2ccc3cccc[n+]3c2c1` stands 49.5% (active); under `Nc1c(C(=O)c2cccs2)sc2nsc(SCCN3CCCCC3)c12`, 34.8% (active); under `CC1CCN(c2c(NCc3ccc(C(=O)NCc4ccccc4)cc3)c(=O)c2=O)CC1`, 0.76% (inactive). As for `CCc1noc(C)c1C(=O)NNC(=O)c1ccc(F)cc1`, the activation was 0.87% (inactive). Under `CN(C(=O)CN(CCO)CC(=O)N(C)C(C)(C)Cc1ccccc1)C(C)(C)Cc1ccccc1` stands 53.5% (active); under `COc1ccc(C(=O)NNC(=S)NC(=O)c2ccccc2[N+](=O)[O-])cc1`, -0.34% (inactive).

Regarding `CCOC(=O)C1(C)NC(c2ccco2)C2C(=O)N(c3ccccc3)C(=O)C21` (stereo unspecified), the activation is 3.3% (inactive).

With `Cc1cccc(-c2nc3ccccc3c(=O)n2NC(=O)Cc2ccc(Cl)cc2)c1`, the activation was 4.01% (inactive).

`CC1(C)OC(=O)C(=CSc2ccc(C(C)(C)C)cc2)C(=O)O1`: the activation was 1% (inactive). In the case of `CCOC(=O)c1c(S(=O)(=O)Nc2ccc(CN3CCC(C)CC3)cc2)c(C)n(C)c1C`, the activation is 0.65% (inactive). Under `Cc1nn(C)cc1N1C(=O)c2cccc3c(N)ccc(c23)C1=O` stands 66.8% (active); under `O=C(NC(=S)Nc1ccccc1N1CCCCC1)c1ccc(F)cc1`, -0.81% (inactive). As for `C=CCOc1cccc(C2C(C(=O)c3ccc(C)o3)=C(O)C(=O)N2CCCn2ccnc2)c1` (stereo unspecified), the figure is -0.49% (inactive); as for `CC(C)(C)NC(=O)C(=O)NCc1ccncc1`, 0% (inactive); as for `Cc1ccc(O)c(-c2cc(C(=O)NCc3ccccc3)[nH]n2)c1`, 0.3% (inactive). As for `O=C(NCc1cccnc1)c1cc(S(=O)(=O)N2CCOCC2)c(Cl)cc1Cl`, the figure is 1.17% (inactive); as for `Cc1ccc(C(=O)NCCNC(=O)c2cnccn2)cc1`, 0.28% (inactive); as for `COc1ccc(C2C=C(c3ccc(Br)cc3)Nc3nc(NS(C)(=O)=O)nn32)cc1` (stereo unspecified), 23.5% (active). For `Cc1cccc(NC(=O)CN2CCCN(S(=O)(=O)c3ccc(Br)s3)CC2)c1`, the activation was 1.99% (inactive). As for `O=C(CCCN1CCc2[nH]c3ccc(F)cc3c2C1)c1ccc(F)cc1`, the activation is 23% (active). As for `Cn1c2ccccc2c(=O)c2c(O)cccc21`, the figure is 0.32% (inactive). Take `Cc1ccc(C(=O)NCC(=O)OCc2nnc(-c3ccccc3)o2)cc1`: the activation is 1.89% (inactive).

Regarding `COc1cc(OC)c(N2CC(C(=O)Nc3cc(Cl)ccc3N3CCOCC3)CC2=O)cc1Cl` (stereo unspecified), the activation is 2.59% (inactive). With `COc1ccc(CCNC(=O)CSc2nc(-c3ccc(OC)c(OC)c3)ccc2C#N)cc1`, the activation is -0.68% (inactive).

With `CC1(C)SC2C(NC(=O)COc3ccccc3)C(=O)N2C1C(=O)O` (stereo unspecified), the activation is 0.91% (inactive) and -0.17% (inactive).
